Screening data as filed in PubChem BioAssay.
Sampled rows, rich in hits. Any-hit rate of the full collection: about 2.1%.
ROS inducer: cancer cell ROS induction. 46,000 tested, 2% active. ROS induction (% of piperlongumine), % at 10 µM. U2OS ROS induction, H2DCF-DA fluorescence. AID 624156; in the data active means ROS induction above about 79%, passing the limit was not always enough
YB-1 expr inh: YB-1 expression inhibition; U2OS, qRT-PCR YB-1 vs CDIP delta delta Cp, 16 h; hits give high values; zero = DMSO, each unit about twofold; delta delta Cp (YB-1 minus CDIP) (test concentration not listed); 30,000 tested, 0.37% active;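 active means delta delta Cp rounded down to an integer at or above 3, about 3 SD of DMSO wells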;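 further: higher means less YB-1 transcript or more CDIP transcript relative to DMSO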
Of the large screens only hits and unclear results are named; the others gave an inactive call.

COc1cccc(NC(=O)CSc2ncnc3ccccc23)c1	none (no result: YB-1 expr inh)
Cc1ccc2nc3ccc(NCc4ccccc4)nn3c(=O)c2c1	none (no result: YB-1 expr inh)
C[C@H](CO)N1C[C@H](C)[C@H](CN(C)Cc2ccccc2)Oc2ccc(NC(=O)Nc3cccc4ccccc34)cc2CC1=O	none
CCOC(=O)CSc1nc(-c2ccc(C)cc2)ns1	none (no result: YB-1 expr inh)
Cn1nc(C(C)(C)C)cc1C(=O)NCc1ccc(-c2cccs2)cc1	none (no result: YB-1 expr inh)
CCc1nnc(SCC(=O)N(CC)c2ccccc2)c2cc3occc3n12	none (no result: YB-1 expr inh)
COc1cccc(-c2cnc3c(c2)C(=O)N([C@H](C)CO)C[C@H](C)[C@H](CN(C)C(=O)Nc2ccc4c(c2)OCO4)O3)c1	ROS inducer 94
O=C(Nc1cccc(-c2nc3cccnc3s2)c1)C1CC1	none (no result: YB-1 expr inh)
C=C1C(=O)O[C@H]2C3=C(C)CCC[C@]3(C)C(=O)C[C@@H]12	ROS inducer 84
CCOC(=O)C1=CN(c2ccc(C)cc2)C=C(C(=O)OCC)C1c1cccs1	ROS inducer 112 (no result: YB-1 expr inh)
CC/C=C\C=C1\C(=O)C=CC1CCCCCCCC(=O)O (stereo not drawn)	ROS inducer 87
C[C@@H]1CN([C@H](C)CO)C(=O)Cc2cc(NS(=O)(=O)c3ccc(F)cc3)ccc2O[C@@H]1CN(C)Cc1ccc2c(c1)OCO2	none
CCCc1nc(C)c2c(=O)[nH]c(-c3cc(S(=O)(=O)N4CCN(CC)CC4)ccc3OCC)nn12	ROS inducer 134
COc1cccc(-c2cnc3c(c2)C(=O)N([C@H](C)CO)C[C@H](C)[C@H](CN(C)C(=O)Nc2cccc4ccccc24)O3)c1	ROS inducer 93
CS(=O)(=O)Nc1ccc(S(=O)(=O)NCC2CCCO2)cc1 (stereo not drawn)	ROS inducer 96 (no result: YB-1 expr inh)
Cc1cc(/C=C2/C(=N)N3C=CSC3=NC2=O)c(C)n1-c1ccccc1	ROS inducer 220 (no result: YB-1 expr inh)
CCN1C(C(=O)c2ccccc2)C(=O)c2ccccc2S1(=O)=O (stereo not drawn)	none (no result: YB-1 expr inh)
Cc1noc(C)c1NC(=O)Nc1cccc2c1O[C@H](CN(C)Cc1ccc(Oc3ccccc3)cc1)[C@@H](C)CN([C@@H](C)CO)C2=O	ROS inducer 88
COc1ccc2c(c1)C(=O)/C(=C/c1ccc(N(C)C)cc1)CC2	ROS inducer 122 (no result: YB-1 expr inh)
CCN(CC)C(=O)c1nn(C)c(=O)c2ccccc12	none (no result: YB-1 expr inh)
COc1ccc(OC)c(NC(=O)CSc2nc(-c3ccccc3)cs2)c1	none (no result: YB-1 expr inh)
O=C(Cn1nc(-c2ccccc2)ccc1=O)NCCCN1CCCC1	none (no result: YB-1 expr inh)
CCOC(=O)c1sc(SC#N)c(-c2ccccc2)c1N	none (no result: YB-1 expr inh)
COc1ccccc1OCC(=O)Nc1cccc(-c2nnc(-c3ccccc3)o2)c1	none (no result: YB-1 expr inh)
CCOc1ccc(S(=O)(=O)N2CCCCC2)cc1-c1nc2c(C(C)(C)C)nn(C)c2c(=O)[nH]1	ROS inducer 170 (no result: YB-1 expr inh)
C=C(C(=O)O)[C@@H]1CC[C@@]2(C)CC[C@@H](O)C(=C)C2C1 (stereo partly drawn)	YB-1 expr inh 3.6
CCOC(=O)c1c(/N=C/C2C(=O)NC(=S)NC2=O)sc2c1CCCCC2	none (no result: YB-1 expr inh)
COc1cc(O)c2c(=O)c(OC)c(-c3ccc(OC)c(OC)c3)oc2c1	none
COc1ccc(CN(C)C[C@@H]2Oc3c(NC(=O)Nc4ccccc4)cccc3C(=O)N([C@@H](C)CO)C[C@H]2C)cc1	none
c1ccc(Cn2c3c(c4ccccc42)CCOc2ccccc2-3)cc1	none (no result: YB-1 expr inh)
O=C(CC(c1ccccc1)c1ccccc1)Nc1ccccn1	none (no result: YB-1 expr inh)
C[C@H](CO)N1C[C@H](C)[C@@H](CN(C)Cc2ccc(Oc3ccccc3)cc2)Oc2c(NC(=O)Nc3ccc(F)cc3)cccc2C1=O	ROS inducer 82
C[C@H]1CN([C@@H](C)CO)C(=O)Cc2cc(NC(=O)Nc3cccc4ccccc34)ccc2O[C@@H]1CN(C)Cc1ccc(-c2ccccc2)cc1	ROS inducer 132
C[C@H](CO)N1C[C@H](C)[C@H](CN(C)Cc2ccc3c(c2)OCO3)Oc2ccc(NS(=O)(=O)c3ccc(F)cc3)cc2CC1=O	none
Cc1ccc(NC(=O)CNS(=O)(=O)c2ccccc2)c(C(=O)c2ccccc2)c1	none (no result: YB-1 expr inh)
CN(CC(=O)N1CCN(c2ccccc2)CC1)S(=O)(=O)c1ccccc1	none (no result: YB-1 expr inh)
COc1ccc(/C=C2\CCc3ccccc3C2=O)cc1Cn1cccn1	none (no result: YB-1 expr inh)
CCOC(=O)c1cnc2c(ccc3ccccc32)c1NCCOC(=O)c1cccnc1	ROS inducer 248 (no result: YB-1 expr inh)
O=C(NCc1ccccc1)c1cc2c(s1)CS(=O)(=O)C2	none (no result: YB-1 expr inh)
C=CCn1cc(/C=C2/NC(=O)N(c3ccccc3)C2=O)c2ccccc21	none (no result: YB-1 expr inh)
COc1cc(OC)c2c(=O)c(O)c(-c3ccc(OC)c(OC)c3)oc2c1	ROS inducer 83
COc1ccc(-c2nc3ccc4ccccc4c3c3c2CCC3)cc1	ROS inducer 138
CCOc1ccccc1/C=N\n1cnnc1	none (no result: YB-1 expr inh)
CS(=O)(=O)N1CCC(C(=O)NCCN2CCCCCC2)CC1	none (no result: YB-1 expr inh)
C[C@H]1CN([C@@H](C)CO)C(=O)c2cccc(NC(=O)NC3CCCCC3)c2O[C@H]1CN(C)Cc1ccc(-c2ccccc2)cc1	none
C=CCN1C(=O)C2(C(C#N)=C(N)Oc3c2c(=O)oc2ccccc32)c2ccccc21 (stereo not drawn)	none
CC/C=C\CC1C(=O)C=C/C1=C/CCCCCCC(=O)O (stereo not drawn)	none
CCOC(=O)c1cnc2c(ccc3ccccc32)c1NCc1ccco1	none (no result: YB-1 expr inh)
C[C@H](CO)N1C[C@H](C)[C@H](CN(C)C(=O)Nc2ccc(C(F)(F)F)cc2)Oc2ccc(NC(=O)Nc3cccc4ccccc34)cc2CC1=O	none
COc1cccc(S(=O)(=O)N(C)C[C@@H]2Oc3ncc(-c4cccc(F)c4)cc3C(=O)N([C@H](C)CO)C[C@@H]2C)c1	none
CC1CCCCN1S(=O)(=O)c1ccc(Cl)cc1 (stereo not drawn)	none (no result: YB-1 expr inh)
COc1ccc(NC(=O)Nc2cccc3c2O[C@H](CN(C)C(=O)Nc2c(C)noc2C)[C@H](C)CN([C@@H](C)CO)C3=O)cc1	none
C[C@H](CO)N1C[C@H](C)[C@H](CN(C)Cc2ccc(Oc3ccccc3)cc2)Oc2c(NC(=O)Nc3ccc(F)cc3)cccc2C1=O	none
C[C@@H]1CN([C@H](C)CO)C(=O)c2cccc(NC(=O)Nc3ccc(F)cc3)c2O[C@@H]1CN(C)Cc1ccc2c(c1)OCO2	none
C[C@@H]1CN([C@@H](C)CO)C(=O)c2cccc(NC(=O)C3CCOCC3)c2O[C@@H]1CN(C)C(=O)NC1CCCCC1	none
S=C(Nc1ccccc1)N1CCN(c2ccc3nnc(-c4ccccc4)n3n2)CC1	ROS inducer 240 (no result: YB-1 expr inh)
Cc1ccc(-n2cc(-c3ccccc3)nc2SCC(=O)NCCc2ccccc2)cc1	none (no result: YB-1 expr inh)
CCCCN(C)C(=O)c1noc2c1COc1ccccc1-2	none (no result: YB-1 expr inh)
O=C(CSc1ccc(Cl)cc1)N1CCc2c([nH]c3ccccc23)C1C(F)(F)F (stereo not drawn)	none (no result: YB-1 expr inh)
N#Cc1c(/N=C/N2CCCC2)sc2c1CCCCC2	none (no result: YB-1 expr inh)
COc1ccc(-c2nnc(-c3ccc(S(=O)(=O)c4ccccc4)cc3)o2)cc1OC	ROS inducer 126 (no result: YB-1 expr inh)
C=CCn1c(SCc2ccc(Cl)cc2)nc2cc(C(=O)NCc3ccco3)ccc2c1=O	none (no result: YB-1 expr inh)
COc1ccc(CC(=O)Nc2ccc(OC)cc2)cc1	none (no result: YB-1 expr inh)
O=C(CSc1ncnc2c1nnn2Cc1ccc(F)cc1)OCc1ccccc1	none (no result: YB-1 expr inh)
